Among the data in paper PMC11062922 (Nature Chemical Biology, 2023) are potency estimated from few doses values, retold here.

Holding throughout (set-up): species or system human, MV4-11 + K-562 + COLO205 + SK-N-BE2 + OVCAR-8
One experiment deals with EGFR. Conditions: read-out: apparent Kd, compound concentrations: 100 nM and 1000 nM (sheet 'Samples'), n = 1.
The next experiment has as its system PIK3CD. Conditions: read-out: apparent Kd; compound concentrations: 100 nM and 1000 nM (sheet 'Samples'), CATDS: 0.982888258017659; n = 1.
A further experiment concerns TTN. Conditions: read-out: apparent Kd; compound concentrations: 100 nM and 1000 nM (sheet 'Samples'), CATDS: 0.640536562241112; n = 1.
The subject of a further experiment is RIPK2. Conditions: read-out: apparent Kd, compound concentrations: 100 nM and 1000 nM (sheet 'Samples'), n = 1.
The test system of the next experiment is JAK2. Conditions: read-out: apparent Kd; compound concentrations:100 nM and 1000 nM (sheet 'Samples'); n = 1.
For another experiment, the system named is PRKACG. Conditions: read-out: apparent Kd; compound concentrations:100 nM and 1000 nM (sheet 'Samples'); n = 1.
The next experiment relates to PGK1. Conditions: read-out: apparent Kd; compound concentrations:100 nM and 1000 nM (sheet 'Samples'); n = 1.
Another experiment concerns EPHA1. Conditions: read-out: apparent Kd; compound concentrations: 100 nM and 1000 nM (sheet 'Samples'), CATDS: 0.101565778514596; n = 1.
The next experiment deals with EPHA2. Conditions: read-out: apparent Kd; compound concentrations: 100 nM and 1000 nM (sheet 'Samples'), CATDS: 6.7925989209778895E-2; n = 1.
For another experiment, the system named is EPHA4. Conditions: read-out: apparent Kd; compound concentrations: 100 nM and 1000 nM (sheet 'Samples'), CATDS: 7.2128070641764394E-2; n = 1.
The test system of another experiment is EPHA5. Conditions: read-out: apparent Kd; compound concentrations: 100 nM and 1000 nM (sheet 'Samples'), CATDS: 6.7106289127757499E-2; n = 1.
Another experiment has as its system EPHA7. Conditions: read-out: apparent Kd; compound concentrations: 100 nM and 1000 nM (sheet 'Samples'), CATDS: 5.7157289588894301E-2; n = 1.
The next experiment has as its system EPHB2. Conditions: read-out: apparent Kd; compound concentrations: 100 nM and 1000 nM (sheet 'Samples'), CATDS: 6.4850076698592204E-2; n = 1.
Another experiment concerns EPHB4. Conditions: read-out: apparent Kd; compound concentrations: 100 nM and 1000 nM (sheet 'Samples'), CATDS: 0.111344717085302; n = 1.
A further experiment concerns FLT4. Conditions: read-out: apparent Kd; compound concentrations: 100 nM and 1000 nM (sheet 'Samples'), CATDS: 5.9092612801250499E-2; n = 1.
The test system of a further experiment is MAPK14. Conditions: read-out: apparent Kd, n = 1.
Another experiment has as its system MAPKAPK2. Conditions: read-out: apparent Kd, n = 1.
The subject of the next experiment is NNT. Conditions: read-out: apparent Kd; compound concentrations: 100 nM and 1000 nM (sheet 'Samples'), CATDS: 5.7006998713096203E-2; n = 1.
A further experiment has as its system RET. Conditions: read-out: apparent Kd; compound concentrations: 100 nM and 1000 nM (sheet 'Samples'), CATDS: 0.20598352545457299; n = 1.
In another experiment the test system is TESK2. Conditions: read-out: apparent Kd; compound concentrations: 100 nM and 1000 nM (sheet 'Samples'), CATDS: 0.39865436806100402; n = 1.
A further experiment deals with PIK3CG. Conditions: read-out: apparent Kd, compound concentrations: 100 nM and 1000 nM (sheet 'Samples'), n = 1.
The test system of the next experiment is NQO1. Conditions: read-out: apparent Kd, compound concentrations: 100 nM and 1000 nM (sheet 'Samples'), n = 1.
In a further experiment the test system is EIF2AK1. Conditions: read-out: apparent Kd; compound concentrations:100 nM and 1000 nM (sheet 'Samples'); n = 1.
For the next experiment, the system named is GAK. Conditions: read-out: apparent Kd; compound concentrations:100 nM and 1000 nM (sheet 'Samples'); n = 1.
The next experiment deals with MAPK11. Conditions: read-out: apparent Kd; compound concentrations:100 nM and 1000 nM (sheet 'Samples'); n = 1.
For a further experiment, the system named is MAPK8. Conditions: read-out: apparent Kd; compound concentrations:100 nM and 1000 nM (sheet 'Samples'); n = 1.
A further experiment relates to MAPK9. Conditions: read-out: apparent Kd; compound concentrations:100 nM and 1000 nM (sheet 'Samples'); n = 1.
The next experiment concerns PIP4K2C. Conditions: read-out: apparent Kd; compound concentrations:100 nM and 1000 nM (sheet 'Samples'); n = 1.
Another experiment relates to SIK2. Conditions: read-out: apparent Kd; compound concentrations:100 nM and 1000 nM (sheet 'Samples'); n = 1.
In a further experiment the test system is SIK3. Conditions: read-out: apparent Kd; compound concentrations:100 nM and 1000 nM (sheet 'Samples'); n = 1.
The next experiment concerns TAOK2. Conditions: read-out: apparent Kd; compound concentrations:100 nM and 1000 nM (sheet 'Samples'); n = 1.
In a further experiment the test system is EIF5B. Conditions: read-out: apparent Kd; compound concentrations: 100 nM and 1000 nM (sheet 'Samples'), CATDS: 0.290212668862731; n = 1.
In the next experiment the test system is FECH. Conditions: read-out: apparent Kd; compound concentrations: 100 nM and 1000 nM (sheet 'Samples'), CATDS: 0.34999062122036301; n = 1.
The next experiment relates to PLK1. Conditions: read-out: apparent Kd; compound concentrations: 100 nM and 1000 nM (sheet 'Samples'), CATDS: 0.37077800289250101; n = 1.
The mark [1] stands for this setting: compound concentrations:100 nM and 1000 nM (sheet 'Samples').

Each structure is given as a SMILES string. Where two headings read alike, the source gives them in different places.

With `Cl.O=S(=O)(c1cccc(F)c1)c1ccc(Nc2ncnc3cc(Br)sc23)cc1Cl` [GSK306886A], the potency estimated from few doses was 1350 nM with EGFR (CATDS: 0.33527903035184697) and 11.9 nM with PIK3CD.

`c1ccc(COc2ccc(Nc3ncnc4ccc(-c5ccco5)cc34)cc2)cc1` [GW284372X]: the potency estimated from few doses with EGFR (CATDS: 0.410036232309059) was 781 nM; with TTN, 304 nM.

For `Cn1cncc1-c1cc2c(Nc3ccc(OCc4ccccc4)cc3)ncnc2cn1` [GW281179X], the potency estimated from few doses with EGFR (CATDS: 0.48641322117949298) is 124 nM; with RIPK2 (CATDS: 0.514367617378505), 111 nM.

Turning to `O=C(O)C(F)(F)F.O=S1CCN(Cc2ccc(-c3ccc4ncnc(Nc5ccc(OCc6cccc(F)c6)c(Cl)c5)c4c3)o2)CC1` [GW576609A], the values for the potency estimated from few doses in the experiment on EGFR (CATDS: 0.496271215913483), in the experiment on JAK2 and in the experiment with PRKACG were 306 nM, 1050 nM and 781 nM, respectively.

As for `CS(=O)(=O)CCNCc1nc(-c2ccc3ncnc(Nc4ccc(OCc5cccc(F)c5)c(Cl)c4)c3c2)cs1.Cl` [GW583340C], the potency estimated from few doses was 96.3 nM with EGFR (CATDS: 0.528390210256103) and 119 nM in the experiment with PGK1.

For the molecule `COc1cc2ncnc(Nc3cccc(Cl)c3F)c2cc1O[C@H]1CC[C@H]([C@@H]2NCCNC2=O)CC1` [BI00133844], the potency estimated from few doses is 15.4 nM with EGFR (CATDS: 0.60963151876595101); 403 nM with EPHA1; 1060 nM in the experiment with EPHA2; 898 nM in the experiment on EPHA4; 1090 nM with EPHA5; 1800 nM with EPHA7. Moreover, the potency estimated from few doses in the experiment with EPHB2 was 1200 nM; with EPHB4 it was 332 nM; with FLT4, 1600 nM; with MAPK14 (compound concentrations: 100 nM and 1000 nM (sheet 'Samples'), CATDS: 5.8794914903048702E-2), 1630 nM; in the experiment on MAPKAPK2 (compound concentrations: 100 nM and 1000 nM (sheet 'Samples'), CATDS: 6.3284106262713205E-2) it was 1290 nM; in the experiment with NNT it was 1810 nM. The potency estimated from few doses in the experiment with RET was 99 nM.

Regarding `Cl.O=S(=O)(CCNCc1ccc(-c2ccc3ncnc(Nc4ccc(OCc5cccc(F)c5)c(Cl)c4)c3c2)o1)c1ccccc1` [GW633459A], the potency estimated from few doses with EGFR (CATDS: 0.67043836864821504) is 597 nM; in the experiment on TESK2, 1830 nM.

Regarding `CC(=O)Nc1cccc(C#Cc2cncnc2Nc2ccc(OCc3cccc(F)c3)c(Cl)c2)n1` [GW794726X], the potency estimated from few doses in the experiment on EGFR (CATDS: 0.81532426513796596) was 184 nM; in the experiment on PIK3CG (CATDS: 0.36055601865019399), 1440 nM.

Turning to `COc1ccc2ncnc(Nc3ccc(OCc4ccccc4)cc3)c2c1.Cl` [GI261520A], the results for the potency estimated from few doses with EGFR (CATDS: 0.82087147453604603), with PIK3CG (CATDS: 0.25285428644367502) and with RIPK2 (CATDS: 0.26130568040748398) were 67.2 nM, 1240 nM and 1100 nM, respectively.

With `CN(C)C(=O)O[C@@H]1CN[C@@H](C#Cc2cc3ncnc(Nc4ccc(OCc5cccc(F)c5)c(Cl)c4)c3s2)C1` [GSK238063A], the figures for the potency estimated from few doses in the experiment with EGFR (CATDS: 0.84282841422731203) and with NQO1 (CATDS: 0.35542679551124801) were 175 nM and 1700 nM, respectively.

As for `CC(=O)NCc1cccc(C#Cc2cncnc2Nc2ccc(OCc3cccc(F)c3)c(Cl)c2)c1` [GW807930X], the potency estimated from few doses with EGFR (CATDS: 0.88842612806031096) was 149 nM; with NQO1 (CATDS: 0.34789699583550798), 2230 nM.

Regarding `CS(=O)(=O)CCNCc1coc(-c2ccc3ncnc(Nc4ccc(OCc5ccccc5)cc4)c3c2)c1` [GW566221B], the figures for the potency estimated from few doses in the experiment on EGFR (CATDS: 0.90978509927548601) and in the experiment on RIPK2 (CATDS: 0.34472781375122202) were 43.8 nM and 839 nM, respectively.

Regarding `Cn1c(=O)c(-c2ccccc2Cl)cc2cnc(NC3CCOCC3)nc21` [RO3303470-000], the potency estimated from few doses with EIF2AK1 is 1090 nM; with GAK, 695 nM; in the experiment with MAPK11, 20.2 nM; in the experiment on MAPK14 (setting [1]) it was 24 nM; in the experiment on MAPK8, 318 nM; in the experiment with MAPK9, 202 nM. The potency estimated from few doses with MAPKAPK2 (setting [1]) was 12.5 nM; in the experiment on PIP4K2C it was 1140 nM; in the experiment with SIK2, 1330 nM; with SIK3, 604 nM; in the experiment on TAOK2, 1880 nM.

With `COc1ccc(COc2cc(-n3cnc4ccccc43)sc2C(N)=O)cc1` [GSK1024304A], the potency estimated from few doses in the experiment on EIF5B is 1710 nM; in the experiment on FECH it was 1150 nM; in the experiment with PLK1, 1030 nM.
